Data on nine compounds can be found in PubChem BioAssay (NCI).

Assay in all cases: NCI-60 one-dose screen, 48 h (100 = growth as untreated, 0 = no growth, -100 = all killed)
Common to all, as to conditions: 10 µM unless noted

The test system of experiment [1] is SR leukemia.
Experiment [2] has as its system RPMI-8226 leukemia.
For experiment [3], the system named is OVCAR-8 ovarian.
Experiment [4] relates to OVCAR-5 ovarian.
Experiment [5] concerns OVCAR-4 ovarian.
Experiment [6] relates to SK-OV-3 ovarian.
The subject of experiment [7] is IGROV1 ovarian.
In experiment [8] the test system is OVCAR-3 ovarian.
For experiment [9], the system named is HS 578T breast.
The subject of experiment [10] is NCI/ADR-RES ovarian.
Experiment [11] relates to T-47D breast.
Experiment [12] concerns MDA-MB-435 melanoma.
The subject of experiment [13] is SW-620 colon.
Experiment [14] deals with MCF7 breast.
Experiment [15] has as its system HCT-116 colon.
The test system of experiment [16] is HCC-2998 colon.
In experiment [17] the test system is KM12 colon.
Experiment [18] relates to BT-549 breast.

Each structure is given as a SMILES string. Compounds without any hit were thinned out: in the full panel of roughly 83,000, 20% have a hit.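 48-hour exposure, single concentration, 96-well plates; percent growth endpoint where 0 means no net growth. Active: below 10.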 Values without a mark were called inactive. Calls of active or inactive are those of the source.

In the case of `COc1ccc(C2=NN3C(C2)c2cc(Br)ccc2OC3c2ccncc2)cc1` (stereo not drawn), the growth in experiment [1] was 64.2%; in [2], 77.8%; in experiment [3] it was 82.6%; in experiment [4], 88.4%; in [5], 78.9%; in experiment [6] it was 70.6%. Moreover, the growth in [7] was 48.9%; in experiment [8] it was 80.1%; in [9], 89.4%; in experiment [10], 82%; in experiment [11], 69.1%; in experiment [12], 92.4%. For the same compound, the growth in [13] was 90.7%; in [14], 70.7%; in experiment [15], 76.8%; in experiment [16], 105%; in experiment [17], 73%.
`CO[C@H]1/C=C/O[C@@]2(C)Oc3c(C)c(O)c4c(O)c(c5c(nc6cc(C)ccn65)c4c3C2=O)NC(=O)/C(C)=C\C=C\[C@H](C)[C@H](O)[C@@H](C)C(O)[C@@H](C)[C@H](OC(C)=O)[C@@H]1C` (stereo partly drawn): the growth is 99.3% in [1]; 104% in experiment [2]; 98.3% in experiment [3]; 113% in experiment [4]; 100% in [5]; 31.9% in experiment [6]. Besides, the growth in experiment [7] was 97%; in experiment [8], 104%; in experiment [9], 72%; in experiment [10], 104%; in experiment [11], -5.36% (active); in [18] it was 97.4%. Moreover, the growth in experiment [12] was 104%; in experiment [13], 114%; in experiment [15] it was 94.9%; in experiment [16] it was 106%; in experiment [17], 108%.
`Cc1ccc(C23CCC(=O)N2CCc2cncn23)cc1` (stereo not drawn): the growth in experiment [1] is 126%; in experiment [2] it was 100%; in [3], 97.2%; in experiment [4] it was 96.3%; in experiment [5], 108%; in experiment [6], 92.8%. For the same compound, the growth in experiment [7] was 93.6%; in experiment [8] it was 113%; in [9], 101%; in [10] it was 107%; in experiment [11], 91.2%; in experiment [18], 100%. In addition, the growth was 101% in experiment [12]; 97.7% in experiment [13]; 104% in experiment [15]; 107% in experiment [16]; 101% in experiment [17].
Regarding `[2H]C([2H])([2H])Oc1ccc(/C=C/C(=O)/C=C(/C=C/c2ccc(OC([2H])([2H])[2H])c(OC([2H])([2H])[2H])c2OC([2H])([2H])[2H])OB(F)F)c(OC([2H])([2H])[2H])c1OC([2H])([2H])[2H]`, the growth in [1] is 8.05% (active); in experiment [2], 18.9%; in experiment [3], 9.4% (active); in [4] it was 91.1%; in experiment [5], 65.2%; in [6] it was 103%. Moreover, the growth in [7] was 57.1%; in experiment [8], 14.5%; in experiment [9], 60%; in experiment [10], 54.6%; in experiment [11], 51.7%; in experiment [12] it was 26.7%. Moreover, the growth in [13] is 18.4%; in [14], 28.2%; in [15], 6.6% (active); in [16], 120%; in [17], 81.3%.
In the case of `COc1ccc(NC(=O)c2ccc(NC3=C(c4ccc(Cl)cc4)C(=O)NC3=O)cc2)cc1`, the growth in experiment [1] is 57.1%; in experiment [2] it was 73.8%; in experiment [3], 84.8%; in experiment [4], 100%; in experiment [5] it was 84.1%; in experiment [6], 69.8%. For the same compound, the growth was 92.8% in experiment [7]; 89.2% in experiment [8]; 102% in experiment [9]; 88.3% in [10]; 62.3% in experiment [11]; 95.3% in experiment [12]. In addition, the growth in [13] is 103%; in experiment [14], 83.5%; in [15], 88.9%; in experiment [16] it was 97.6%; in experiment [17] it was 80.9%.
Turning to `C#CCOc1ccc(C2=NN(CCCC)C3N=C(Cl)c4ncn(CCCC)c4N23)cc1OCC#C` (stereo not drawn), the growth in [1] is 79.1%; in experiment [2], 85.2%; in [3] it was 85.9%; in experiment [4], 93.6%; in experiment [5] it was 86.2%; in experiment [6] it was 92.3%. The growth was 99.2% in [7]; 97.2% in experiment [8]; 80.6% in experiment [9]; 83% in experiment [10]; 69.6% in experiment [11]; 90.6% in experiment [18]. The growth in experiment [12] is 86.7%; in experiment [13] it was 88.7%; in experiment [15] it was 83.1%; in experiment [16], 107%; in experiment [17], 88.3%.
On to `CCCCCCC/C=N/NC(=O)c1ccc(-n2cc(-c3ccccc3)nn2)cc1`, for which the growth in experiment [1] was 79.4%; in [2], 94.3%; in experiment [3], 95.6%; in experiment [4], 89.9%; in experiment [5], 93.1%; in [6] it was 87.8%. Further, the growth in [7] is 74.9%; in [8], 102%; in experiment [9] it was 91.3%; in [10] it was 86.9%; in [11], 95.4%; in experiment [12], 90.8%. The growth in experiment [13] was 95.6%; in experiment [14], 85.9%; in experiment [15] it was 97.5%; in [16], 88%; in experiment [17], 86.8%.
Consider `Cc1nc2ccccc2c(/C=C/c2ccc(Br)cc2)c1C(=O)/C=C/c1ccccc1`, for which the growth in experiment [1] was 13.6%; in experiment [2], -8.25% (active); in experiment [3], 2.21% (active); in experiment [4], -18% (active); in experiment [5] it was 12.5%; in [6] it was 49.4%. Also, the growth in experiment [7] is -7.6% (active); in experiment [8], -72.1% (active); in experiment [9], 25.9%; in experiment [10], -2.99% (active); in experiment [11], 10.1%; in experiment [12], -47.3% (active). The growth in [13] is 2.35% (active); in experiment [14], 14%; in experiment [15], -49.1% (active); in experiment [16], -41.4% (active); in [17], 7.65% (active).
On to `Oc1c(Cl)cc(Cl)c2ccc(CN3CCNCC3)nc12`, for which the growth is 25.6% in experiment [1]; 39.4% in [2]; 27.5% in [3]; 82.4% in experiment [4]; 37.7% in experiment [5]; 52.8% in [6]. The growth in experiment [7] is 43.3%; in experiment [8], 42.9%; in experiment [9] it was 70.4%; in experiment [10] it was 5.37% (active); in [11], 43.6%; in [18] it was 82.2%. In addition, the growth in [12] is 58.6%; in experiment [13], 26.6%; in experiment [15], 32.6%; in experiment [16], 60.1%; in experiment [17] it was 49.6%.
